# Results filed as inconclusive are left out. The source made the active and inactive calls.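 Rule for the calls, unless noted: active = normalized viability below 100% at a tested concentration; inactive = the rest.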
# Key:
# [1] = growth inhibition of DIPG glioma cells, dose response, cell-based, JHH-DIPG-1, MIPE4.0, CellTiter-Glo, qHTS (AID 1347062; cut-off not given, nearly all actives have AC50 up to about 27 µM;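 for AC50: cells exposed to compound for two days before readout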); details: JHH-DIPG-1 viability, CellTiter-Glo ATP luminescence
# [2] = growth inhibition of DIPG glioma cells, dose response, cell-based, SU-DIPG-IV, MIPE4.0, CellTiter-Glo, qHTS (AID 1347063; cut-off not given, nearly all actives have AC50 up to about 30 µM;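 note: compound exposure lasted 48 hours before the viability readout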); details: SU-DIPG-IV viability, CellTiter-Glo ATP luminescence
# [3] = growth inhibition of DIPG glioma cells, dose response, cell-based, SU-DIPG-XIII, MIPE5.0, CellTiter-Glo, qHTS (AID 1347064; cut-off not given, nearly all actives have AC50 up to about 23 µM;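 for AC50: cells exposed to compound for 48 hours before the viability read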); details: SU-DIPG-XIII viability, CellTiter-Glo ATP luminescence
# [4] = viability loss in pontine glioma line – cell-based, SU-DIPG-XXV, MIPE5.0, CellTiter-Glo, qHTS, dose response (AID 1347065; cut-off not given, nearly all actives have AC50 up to about 26 µM;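 note: cells exposed to compound for 48 hours before ATP readout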); details: CellTiter-Glo ATP luminescence
# [5] = JHH-DIPG-1 glioma cell viability, MIPE5.0 library, CellTiter-Glo luminescence, qHTS (AID 1347067; cut-off not given, nearly all actives have AC50 up to about 26 µM;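 note: cells exposed to compound for 48 hours before readout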); details: JHH-DIPG-1 glioma viability, CellTiter-Glo ATP luminescence
# [6] = SU-DIPG-XXV glioma cell viability, MIPE5.0 library, qHTS (AID 1347068; cut-off not given, nearly all actives have IC50 up to about 30 µM)
# [7] = growth inhibition of DIPG glioma cells, dose response, cell-based, SU-DIPG-XIII, MIPE4.0, CellTiter-Glo, qHTS (AID 1347061; cut-off not given, nearly all actives have AC50 up to about 37 µM;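 note: cells exposed to compound for 48 hours before readout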); details: SU-DIPG-XIII viability, CellTiter-Glo ATP luminescence
# [8] = SU-DIPG-VI glioma cell viability, MIPE4.0 library, CellTiter-Glo luminescence, qHTS (AID 1347066; cut-off not given, nearly all actives have AC50 up to about 30 µM;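 note: cells exposed to compound for 48 hours before readout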); details: CellTiter-Glo ATP luminescence
# [9] = sensitizers of A549 cells to miR-34 induction, primary screen, imaging, A549 dox-inducible miR-34, nuclei and caspase counts (AID 1347080;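 active = compounds whose cell count with miR-34 switched on is under 0.7 times the count with it off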); details: A549 miR-34 inducible, Hoechst nuclei count, 48 h
# [10] = viability rescue of complex I mutant cybrids, primary screen, cell-based, galactose medium, ATP luminescence (AID 1645843;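 active = z-score of at least 1.8 in each of two replicates, scored against plate mean and spread of sample wells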;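 note: positive z means more ATP and so rescue of galactose-driven cybrid death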); details: complex I mutant cybrid cells, 72 h, stronger effect = higher value
# [11] = inhibitors of Cryptococcus chitosan production, flow cytometry, Cibacron Brilliant Red staining (AID 1347148; call rule not given here;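 note: compound exposure lasted three days at 37 degrees C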); details: Cryptococcus neoformans chitosan, stronger effect = lower value; at 10 µM unless noted
# [12] = ovarian cancer cell viability with rucaparib, profiling panel, oncology-focused library, rucaparib conditional (AID 1508598); details: patient-derived ovarian cancer cells, CellTiter-Glo viability, 144 h, stronger effect = lower value
compound,measurement,setting,value
CN1CCN(c2ccc([N+](=O)[O-])c3no[n+]([O-])c23)CC1,AC50,[1],23.5 µM (active)
same,AC50,[2],16.6 µM (active)
same,AC50,[3],16.6 µM (active)
same,AC50,[4],18.6 µM (active)
same,AC50,[5],23.5 µM (active)
same,outcome,[6],inactive
C[C@@H]1[C@H](O)[C@@H](C)C=CC=CCCC=CC=CC=CC=C[C@H](O[C@H]2O[C@@H](C)[C@H](O)[C@@H](N)[C@H]2O)CC2O[C@](O)(C[C@@H](O)[C@H](O)CC[C@@H](O)C[C@@H](O)C[C@@H](O)CC(=O)O[C@H]1C)C[C@H](O)[C@H]2C(=O)O,outcome,[7],inactive
same,outcome,[1],inactive
same,outcome,[2],inactive
same,outcome,[8],inactive
CCOC(=O)Nc1ccc(NCc2ccc(F)cc2)cc1N,outcome,[7],inactive
same,outcome,[3],inactive
same,outcome,[4],inactive
same,outcome,[8],inactive
same,outcome,[5],inactive
same,outcome,[6],inactive
COc1ccc2c(c1)[C@]13CCCCC1C(C2)N(C)CC3 (stereo not given in full),outcome,[1],inactive
same,outcome,[2],inactive
same,outcome,[8],inactive
same,fold change,[9]; stronger effect = lower value,0.884 (inactive)
same,fold change,[9]; measured here: relative caspase fold change +Dox/-Dox,1.91
same,cell count,"[9]; measured here: total cells with miR-34 induction, stronger effect = lower value",7550
same,cell count,[9]; measured here: total cells without miR-34 induction,8540
same,z-score,[10],0.055 (inactive)
CC(C)N[C@@H]1CCn2c(=O)[nH]c3cccc(c32)[C@H]1O,AC50,[7],7.43 µM (active)
same,AC50,[1],14.8 µM (active)
same,AC50,[2],0.743 µM (active)
same,AC50,[8],23.5 µM (active)
CC1=C(CC/C(C)=C/CCC2=CCC(C3=CC(=O)OC3O)OC2O)C(C)(C)CCC1 (stereo not given),outcome,[7],inactive
same,outcome,[1],inactive
same,outcome,[2],inactive
same,outcome,[8],inactive
same,fold fluorescence,[11],4.39 [at 120 µM] (inactive)
Cc1c(N)nc([C@H](CC(N)=O)NC[C@@H](N)C(N)=O)nc1C(=O)N[C@H](C(=O)N[C@@H](C)[C@H](O)[C@@H](C)C(=O)N[C@@H](C(=O)NCCc1nc(-c2nc(C(=O)NCCC[S+](C)C)cs2)cs1)[C@@H](C)O)C(O[C@H]1O[C@H](CO)[C@H](O)[C@@H](O)[C@H]1O[C@H]1O[C@H](CO)[C@@H](O)[C@H](OC(N)=O)[C@@H]1O)c1cnc[nH]1 (stereo not given in full),outcome,[7],inactive
same,outcome,[1],inactive
same,AC50,[2],1.87 µM (active)
same,outcome,[3],inactive
same,outcome,[8],inactive
same,outcome,[5],inactive
same,outcome,[6],inactive
same,viability,"[12]; at 0.000305 µM, OCI-C5x cells, with rucaparib 10 µM, 100% = cells with rucaparib alone",106% (inactive)
same,viability,"[12]; at 0.000305 µM, OCI-C5x cells, without rucaparib",102% (inactive)
same,viability,"[12]; at 0.000305 µM, OCI-P5x cells, with rucaparib 20 µM, 100% = cells with rucaparib alone",109% (inactive)
same,viability,"[12]; at 0.000305 µM, OCI-P5x cells, without rucaparib",102% (inactive)
same,viability,"[12]; at 0.00122 µM, OCI-C5x cells, with rucaparib 10 µM, 100% = cells with rucaparib alone",109% (inactive)
same,viability,"[12]; at 0.00122 µM, OCI-C5x cells, without rucaparib",107% (inactive)
same,viability,"[12]; at 0.00122 µM, OCI-P5x cells, with rucaparib 20 µM, 100% = cells with rucaparib alone",106% (inactive)
same,viability,"[12]; at 0.00122 µM, OCI-P5x cells, without rucaparib",97.2% (active)
same,viability,"[12]; at 0.00488 µM, OCI-C5x cells, with rucaparib 10 µM, 100% = cells with rucaparib alone",120% (inactive)
same,viability,"[12]; at 0.00488 µM, OCI-C5x cells, without rucaparib",100% (inactive)
same,viability,"[12]; at 0.00488 µM, OCI-P5x cells, with rucaparib 20 µM, 100% = cells with rucaparib alone",96% (active)
same,viability,"[12]; at 0.00488 µM, OCI-P5x cells, without rucaparib",94.3% (active)
same,viability,"[12]; at 0.0195 µM, OCI-C5x cells, with rucaparib 10 µM, 100% = cells with rucaparib alone",104% (inactive)
same,viability,"[12]; at 0.0195 µM, OCI-C5x cells, without rucaparib",90.7% (active)
same,viability,"[12]; at 0.0195 µM, OCI-P5x cells, with rucaparib 20 µM, 100% = cells with rucaparib alone",88.2% (active)
same,viability,"[12]; at 0.0195 µM, OCI-P5x cells, without rucaparib",84.4% (active)
same,viability,"[12]; at 0.0781 µM, OCI-C5x cells, with rucaparib 10 µM, 100% = cells with rucaparib alone",103% (inactive)
same,viability,"[12]; at 0.0781 µM, OCI-C5x cells, without rucaparib",95% (active)
same,viability,"[12]; at 0.0781 µM, OCI-P5x cells, with rucaparib 20 µM, 100% = cells with rucaparib alone",94.6% (active)
same,viability,"[12]; at 0.0781 µM, OCI-P5x cells, without rucaparib",85.9% (active)
same,viability,"[12]; at 0.313 µM, OCI-C5x cells, with rucaparib 10 µM, 100% = cells with rucaparib alone",86.7% (active)
same,viability,"[12]; at 0.313 µM, OCI-C5x cells, without rucaparib",84.5% (active)
same,viability,"[12]; at 0.313 µM, OCI-P5x cells, with rucaparib 20 µM, 100% = cells with rucaparib alone",76.8% (active)
same,viability,"[12]; at 0.313 µM, OCI-P5x cells, without rucaparib",57.6% (active)
same,viability,"[12]; at 1.25 µM, OCI-C5x cells, with rucaparib 10 µM, 100% = cells with rucaparib alone",74.8% (active)
same,viability,"[12]; at 1.25 µM, OCI-C5x cells, without rucaparib",69.9% (active)
same,viability,"[12]; at 1.25 µM, OCI-P5x cells, with rucaparib 20 µM, 100% = cells with rucaparib alone",62.8% (active)
same,viability,"[12]; at 1.25 µM, OCI-P5x cells, without rucaparib",39.3% (active)
same,viability,"[12]; at 5 µM, OCI-C5x cells, with rucaparib 10 µM, 100% = cells with rucaparib alone",53.8% (active)
same,viability,"[12]; at 5 µM, OCI-C5x cells, without rucaparib",47.2% (active)
same,viability,"[12]; at 5 µM, OCI-P5x cells, with rucaparib 20 µM, 100% = cells with rucaparib alone",39.6% (active)
same,viability,"[12]; at 5 µM, OCI-P5x cells, without rucaparib",21.3% (active)
COc1cccc2c1[C@]13CCN(CC4CC4)[C@H](C2)[C@]1(OC)CCC(=O)C3,outcome,[7],inactive
same,outcome,[1],inactive
same,outcome,[8],inactive
